Inconclusive results are not listed. Entries that show only a call come without a potency. The source made the active and inactive calls. The call rests on the fitted dose curve; in most records, active means well fitted inhibition curve with a large enough effect; inconclusive means small, poorly fitted or top-dose-only effect; inactive means flat fitted curve, though single readings scatter.

In this assay the target is Luciferin 4-monooxygenase (Photinus pyralis) (UniProt P08659). In words: Biochemical firefly luciferase enzyme assay for NPC (AID 624030). Further: nearly all actives have a fitted effect of over 70% in size. The conditions noted are these: purified P. pyralis luciferase, luminescence, 5 min; series mostly up to 58.6 µM. From the text: Charcot-Marie-Tooth-Association [CMTA] National Center for Advancing Translational Sciences [NCATS] Charcot-Marie-Tooth (CMT) disease was first characterized by Jean-Martin Charcot and Pierre Marie in France and, independently, by Howard Henry Tooth in England in 1886. CMT is one of the most common inherited neurological diseases, affecting approximately 1 in 2,500 Americans. […] The most prevalent type of CMT is known as CMT1A and caused by a duplication of the PMP22 gene which leads to over-expression of this protein. PMP22 is a glycosylated intrinsic membrane protein accounting for 2-5% of the myelin protein content, and its over-expression results in demyelination and subsequently axonal loss. A pair of cellular transcription-based assays was developed in the S16 rat Schwann cell lines (Hai, M., et al., 2002) stably transfected with orthogonal reporters - firefly luciferase (Fluc) and beta-lactamase (beta-Lac) - whose expression is driven by an intronic regulatory element of the PMP22 gene (Jones, E.A., et al., 2011) to recapitulate endogenous expression of PMP22. A comprehensive library of approved drugs, the NCGC Pharmaceutical Collection (Huang, R., et al., 2011), was screened in the cross-validating platform of the orthogonal reporter assays to identify drug modulators inhibitory towards PMP22 expression. A set of counter-screens was devised to address non-specific activity of the library. An ATP-dependent CellTiter-Glo assay (developed by Promega Corp) was utilized to control cell viability. In addition, biochemical Fluc enzyme assay was performed to assess direct inhibition of the Fluc enzymatic activity. References Hai, M., Muja, N., DeVries, G.H., Quarles, R.H. and Patel, P.I. Comparative analysis of Schwann cell lines as model systems for myelin gene transcription studies. J Neurosci Res, 2002. 69(4): pp 497-508 Huang, R., Southall, N., Wang, Y., Yasgar A., Shinn P., Jadhav, A. , Nguyen, D.-T. and Austin, C.P., The NCGC pharmaceutical collection: a comprehensive resource of clinically approved drugs enabling repurposing and chemical genomics. Sci Transl Med, 2011. 3(80): p. 80ps16.
Chain of Luciferin 4-monooxygenase (Photinus pyralis) (P08659 whole entry, looked up): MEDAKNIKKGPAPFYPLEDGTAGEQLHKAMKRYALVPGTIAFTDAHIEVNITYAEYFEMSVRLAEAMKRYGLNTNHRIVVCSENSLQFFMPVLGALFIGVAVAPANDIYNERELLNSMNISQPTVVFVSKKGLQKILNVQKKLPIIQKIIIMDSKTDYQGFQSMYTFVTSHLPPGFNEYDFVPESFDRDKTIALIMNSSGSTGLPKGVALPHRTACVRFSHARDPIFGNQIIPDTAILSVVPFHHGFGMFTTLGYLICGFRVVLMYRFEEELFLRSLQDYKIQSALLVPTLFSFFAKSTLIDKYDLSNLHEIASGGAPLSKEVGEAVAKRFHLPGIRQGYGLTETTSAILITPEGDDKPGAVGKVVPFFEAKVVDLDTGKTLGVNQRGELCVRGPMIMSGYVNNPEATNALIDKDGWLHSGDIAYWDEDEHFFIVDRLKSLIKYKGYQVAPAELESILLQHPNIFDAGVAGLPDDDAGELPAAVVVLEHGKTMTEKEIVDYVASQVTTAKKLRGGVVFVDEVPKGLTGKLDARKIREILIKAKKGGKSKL
Compounds were transferred to the plates in 23nl, and one microliter/well luciferase enzyme-buffer solution (10 nM P. pyralis luciferase and 50 mM Tris Acetate final concentrations) was dispensed yielding a final reaction volume of […]. Luciferase luminescence was measured by a ViewLux plate reader within 5 minutes of enzyme-buffer addition. The % activity was determined by normalizing to the average readings of PTC124 (a positive control) relative to DMSO (0% Activity). The concentration-effect curves were then classified based on curve quality (r2), response magnitude and degree of measured activity.
`OC[C@@H]1O[C@](CO)(O[C@H]2O[C@H](CO)[C@@H](O)[C@H](O)[C@H]2O)[C@H](O)[C@H]1O`: the Potency result was “inactive”.

With `CCN1CCN(C(=O)NC(C(=O)NC2C(=O)N3C(C(=O)O)=C(CSc4nnnn4C)CSC23)c2ccc(O)cc2)C(=O)C1=O` (stereo not given), the Potency result is “inactive”.

With `CCCCN1CC(O)C(O)C(O)C1CO` (stereo not given), the Potency result was “inactive”.

As to `COc1cc([C@H]2c3cc4c(cc3[C@@H](O[C@H]3O[C@H]5CO[C@@H](C)O[C@H]5[C@@H](O)[C@@H]3O)[C@@H]3COC(=O)[C@H]23)OCO4)cc(OC)c1O`, the Potency entry is “inactive”.

In the case of `CC1=C(/C=C/C(C)=C\C=C\C(C)=C\C=C\C=C(C)\C=C\C=C(C)\C=C\C2=C(C)C[C@@H](O)CC2(C)C)C(C)(C)C[C@H](O)C1`, the Potency result was “inactive”.

For `CC(=O)NC1[C@H](O)C[C@@](O)(C(=O)O)O[C@H]1[C@H](O)[C@H](O)CO` (stereo not given in full), the Potency result is “inactive”.

For the compound `C=C1CC2C3C=C(C)C4=CC(=O)CCC4(C)C3CCC2(C)[C@@]1(OC(C)=O)C(C)=O` (stereo not given in full), the Potency entry was “inactive”.

In the case of `CC1(Cn2ccnn2)[C@H](C(=O)O)N2C(=O)C[C@H]2S1(=O)=O` (stereo not given in full), the Potency entry was “inactive”.

`Clc1ccc(CS[C@@H](Cn2ccnc2)c2ccc(Cl)cc2Cl)cc1`: the Potency result was “inactive”.

As for `C=C1[C@@H]2CC[C@H](C2)C1(C)C`, the Potency result was “inactive”.

As for `CN[C@H](C)CCC=C(C)C`, the Potency entry was “inactive”.

Consider `CCN(CC)C(=O)Nc1ccc(OC[C@H](O)CNC(C)(C)C)c(C(C)=O)c1`, for which the Potency entry was “inactive”.

With `CCC(=O)O[C@]1(C(=O)CCl)[C@@H](C)CC2C3C[C@H](F)C4=CC(=O)C=CC4(C)[C@@]3(F)C(O)CC21C` (stereo not given in full), the Potency result is “inactive”.

As to `CCCC[C@H](O)c1ccccc1`, the Potency entry was “inactive”.

For the compound `COC(=O)C1[C@@H](OC)C(OC(=O)COc2ccc(OC)cc2)C[C@@H]2CN3CCc4c([nH]c5cc(OC)ccc45)[C@H]3C[C@H]12` (stereo not given in full), the Potency result was “inactive”.

As for `COc1ccc(C(=O)/C(Br)=C/C(=O)O)cc1`, the Potency entry is “inactive”.

For `CC1OC(OC2C(O)CC(OC3C(O)CC(OC4CCC5(C)C(CCC6C5CCC5(C)C(C7=CC(=O)OC7)CCC65O)C4)OC3C)OC2C)CC(O)C1O` (stereo not given), the Potency result was “inactive”.

For the compound `CNC1C(O)C(OC2C(N)CC(N)C(OC3OC(CN)=CCC3N)C2O)OCC1(C)O` (stereo not given), the Potency result was “inactive”.

Turning to `CC[C@@]1(O)CC2CN(CCc3c([nH]c4ccccc34)[C@](C(=O)OC)(c3cc4c(cc3OC)N(C)C3[C@@](O)(C(=O)OC)C(OC(C)=O)[C@]5(CC)C=CCN6CC[C@@]43C65)C2)C1` (stereo not given in full), the Potency entry was “inactive”.

Regarding `CC[C@@H](C)C(N)C(=O)O` (stereo not given in full), the Potency entry is “inactive”.

`CC1(C)SC2[C@@H](N=CN3CCCCCC3)C(=O)N2[C@H]1C(=O)O` (stereo not given in full): the Potency result is “inactive”.

Turning to `CC[C@H](C)[C@H]1O[C@]2(CC[C@@H]1C)C[C@@H]1C[C@@H](C/C=C(\C)[C@H](O[C@@H]3C[C@H](OC)[C@H](O[C@@H]4C[C@H](OC)[C@@H](O)[C@H](C)O4)[C@H](C)O3)[C@@H](C)/C=C/C=C3\CO[C@@H]4[C@H](O)C(C)=C[C@@H](C(=O)O1)[C@]34O)O2`, the Potency entry is “inactive”.

For `COc1cccc(OC)c1C(=O)NC1C(=O)N2C1SC(C)(C)C2C(=O)O` (stereo not given), the Potency result was “inactive”.

For `OCC1O[C@H](O[C@H]2C(O)C(O)C(O)O[C@@H]2CO)C(O)C(O)C1O` (stereo not given in full), the Potency entry was “inactive”.

Consider `CC1CCC(O)C/C1=C\C=C1/CCCC2(C)C1CCC2C(C)/C=C/C(C)C(C)C` (stereo not given), for which the Potency entry was “inactive”.

As for `C[C@H](O)[C@@H]1C(=O)N2C(C(=O)O)=C(SCCN=CN)C[C@@H]12`, the Potency result was “inactive”.

As for `OCC1OC(O)C(O)C(O)C1O` (stereo not given), the Potency result is “inactive”.

Take `CO/N=C(/C(=O)N[C@@H]1C(=O)N2C(C(=O)O)=C(C[n+]3ccc(N)n3CCO)CS[C@H]12)c1csc(N)n1`: the Potency result was “inactive”.

Turning to `CC(CN1CC(=O)NC(=O)C1)N1CC(=O)NC(=O)C1` (stereo not given), the Potency result is “inactive”.

Regarding `C=C1NC(=O)c2cc(CN(C)c3ccc(C(=O)N[C@@H](CCC(=O)O)C(=O)O)s3)ccc2N1`, the Potency result is “inactive”.

As for `CC1CCC(C(C)C)C(O)C1` (stereo not given), the Potency entry is “inactive”.

In the case of `Cc1cn([C@H]2CC(F)[C@@H](CO)O2)c(=O)[nH]c1=O` (stereo not given in full), the Potency result is “inactive”.

In the case of `O=c1[nH]c(=O)n(C2C[C@H](O)[C@@H](CO)O2)cc1C(F)(F)F` (stereo not given in full), the Potency result is “inactive”.

As to `O=C(O)c1ccc(N[C@@H]2OC[C@@H](O)[C@@H](O)[C@@H]2O)cc1`, the Potency entry is “inactive”.

Take `CCCCCCCCCCCCCCCC(=O)OC[C@H](O)[C@H]1OC[C@@H](O)[C@@H]1O`: the Potency entry was “inactive”.

Take `CCCCC(=O)OC1CCC2C3CCc4cc(O)ccc4C3CC[C@]12C` (stereo not given in full): the Potency entry is “inactive”.

Take `C=C(NCc1ccccc1)c1ccccc1O`: the Potency entry is “inactive”.

With `Cc1cnc(C(=O)O)cn1`, the Potency result was “inactive”.

Take `NC(C(=O)O)c1ccc(O)cc1` (stereo not given): the Potency entry was “inactive”.

Regarding `CC(=O)NC1[C@H]([C@H](O)[C@H](O)CO)OC(C(=O)O)=C[C@H]1N=C(N)N` (stereo not given in full), the Potency result was “inactive”.

Source of the values: PubChem BioAssay (NCATS).
